Measurements published in PubChem BioAssay (EPA / NIEHS).
Active and inactive are the calls of the source. Rule for the calls: active = hit-call score of the fitted dose curve at least 0.9, where 1 is the maximum; inactive = score below 0.9.

Legend:
[1] = read-out: Urokinase-type plasminogen activator receptor (uPAR), PLAUR (gene 5329); assay: BSK_CASM3C_uPAR: BioMAP Diversity Plus: CASM3C Assay for Urokinase-type plasminogen activator receptor (uPAR) Biomarker Activity (AID 2283054); conditions: primary human coronary artery smooth muscle cells; actives raise or lower the signal;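 note: cell-surface uPAR protein level quantified by ELISA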
[2] = read-out: Vascular cell adhesion molecule 1 (VCAM1), VCAM1 (gene 7412); assay: BSK_CASM3C_VCAM1: BioMAP Diversity Plus: CASM3C Assay for Vascular cell adhesion molecule 1 (VCAM1) Biomarker Activity (AID 2283055); conditions: primary human coronary artery smooth muscle cells; actives raise or lower the signal;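 note: VCAM-1 protein level quantified by ELISA on the cells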
[3] = read-out: Collagen III, COL3A1 (gene 1281); assay: BSK_hDFCGF_CollagenIII: BioMAP Diversity Plus: hDFCGF Assay for Collagen III Biomarker Activity (AID 2283056); conditions: primary human foreskin fibroblasts; actives raise or lower the signal
Outline: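 Cells: human foreskin fibroblasts, primary. Dosing followed by 24 h incubation, then ELISA for collagen III. Both increases and decreases scored relative to DMSO.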

[4] = read-out: Epidermal growth factor receptor (EGFR), EGFR (gene 1956); assay: BSK_hDFCGF_EGFR: BioMAP Diversity Plus: hDFCGF Assay for Epidermal growth factor receptor (EGFR) Biomarker Activity (AID 2283057); conditions: primary human foreskin fibroblasts; actives raise or lower the signal
Outline: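 EGFR levels by ELISA in human dermal fibroblast cultures, 24 h post-treatment, fitted bidirectionally versus DMSO. Parallel wells stained with sulforhodamine B to detect overt cytotoxicity.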

[5] = read-out: Interleukin-8 (IL8), CXCL8 (gene 3576); assay: BSK_hDFCGF_IL8: BioMAP Diversity Plus: hDFCGF Assay for Interleukin-8 (IL8) Biomarker Activity (AID 2283058); conditions: primary human foreskin fibroblasts; actives raise or lower the signal
Outline: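 IL-8 levels from compound-treated primary human fibroblasts were read by ELISA at 24 h, with DMSO serving as baseline for bidirectional fitting.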

[6] = BSK_hDFCGF_Proliferation: Cell Proliferation Assessment in the BioMAP Diversity Plus: hDFCGF Assay (AID 2283059); conditions: primary human foreskin fibroblasts;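 note: curves fitted for both rise and fall of signal versus DMSO baseline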
Outline: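 Steps: dose primary human dermal fibroblasts (foreskin); […] fix in 10% TCA; stain with 0.1% SRB; read 560 nm; fit gain or loss of signal against DMSO.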

[7] = read-out: Macrophage colony-stimulating factor (MCSF), CSF1 (gene 1435); assay: BSK_hDFCGF_MCSF: BioMAP Diversity Plus: hDFCGF Assay for Macrophage colony-stimulating factor (MCSF) Biomarker Activity (AID 2283060); conditions: primary human foreskin fibroblasts; actives raise or lower the signal
Outline: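 M-CSF levels, determined by ELISA, are taken at 24 h after dosing human skin fibroblasts. Responses in either direction are fitted with DMSO serving as the baseline.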

[8] = BSK_hDFCGF_SRB: Viability Assessment in the BioMAP Diversity Plus: hDFCGF Assay (AID 2283061); conditions: primary human foreskin fibroblasts;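 note: cells exposed to compound for 24 h before the read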
Outline: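 Cells were dosed with test chemical, cultured 24 h, fixed with 10% TCA, then stained with 0.1% SRB and read at 560 nm. The fibroblasts were human foreskin primary cells, and DMSO served as baseline.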

[9] = read-out: TIMP metallopeptidase inhibitor 1 (TIMP1), TIMP1 (gene 7076); assay: BSK_hDFCGF_TIMP1: BioMAP Diversity Plus: hDFCGF Assay for TIMP metallopeptidase inhibitor 1 (TIMP1) Biomarker Activity (AID 2283062); conditions: primary human foreskin fibroblasts; actives raise or lower the signal
Outline: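 Fibroblasts from human foreskin are treated with test chemical and harvested at 24 h. TIMP-1 is quantified by ELISA, and gain or loss of signal is scored against DMSO.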

[10] = read-out: Monokine induced gamma interferon (MIG), CXCL9 (gene 4283); assay: BSK_hDFCGF_MIG: BioMAP Diversity Plus: hDFCGF Assay for Monokine induced gamma interferon (MIG) Biomarker Activity (AID 2283063); conditions: primary human foreskin fibroblasts; actives raise or lower the signal
Outline: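 MIG signal, determined by ELISA, reflects 24 h chemical exposure of human skin primary fibroblasts. DMSO serves as negative control and baseline.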

[11] = read-out: Matrix Metallopeptidase 1 (MMP1), MMP1 (gene 4312); assay: BSK_hDFCGF_MMP1: BioMAP Diversity Plus: hDFCGF Assay for Matrix Metallopeptidase 1 (MMP1) Biomarker Activity (AID 2283064); conditions: primary human foreskin fibroblasts; actives raise or lower the signal
Outline: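 ELISA read-out of MMP1 from human foreskin fibroblasts (primary skin cells), 24 h post-dose. Gain or loss of signal was fitted bidirectionally versus DMSO negative control; cytotoxicity was checked by SRB in parallel cultures.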

[12] = read-out: Vascular cell adhesion molecule 1 (VCAM1), VCAM1 (gene 7412); assay: BSK_hDFCGF_VCAM1: BioMAP Diversity Plus: hDFCGF Assay for Vascular cell adhesion molecule 1 (VCAM1) Biomarker Activity (AID 2283065); conditions: primary human foreskin fibroblasts; actives raise or lower the signal;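 for AC50: VCAM-1 protein level quantified by ELISA after 24 h chemical exposure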
Outline: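 Cells are dosed, cultured for 24 h, then VCAM-1 is quantified by ELISA; signal increases and decreases are both fitted relative to DMSO.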

[13] = read-out: Plasminogen activator inhibitor-1 (PAI1), SERPINE1 (gene 5054); assay: BSK_hDFCGF_PAI1: BioMAP Diversity Plus: hDFCGF Assay for Plasminogen activator inhibitor-1 (PAI1) Biomarker Activity (AID 2283066); conditions: primary human foreskin fibroblasts; actives raise or lower the signal
Outline: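 PAI-1 levels in human dermal foreskin fibroblasts were quantified by ELISA 24 h after dosing, with gain or loss analysed against DMSO. Overt cytotoxicity was checked by sulforhodamine B total-protein staining in parallel cultures.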

[14] = read-out: Intercellular Adhesion Molecule 1 (ICAM1), ICAM1 (gene 3383); assay: BSK_KF3CT_ICAM1: BioMAP Diversity Plus: KF3CT Assay for Intercellular Adhesion Molecule 1 (ICAM1) Biomarker Activity (AID 2283067); conditions: primary human keratinocytes with fibroblasts; actives raise or lower the signal
Outline: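 Dose the keratinocyte/fibroblast co-culture, wait 24 h, measure ICAM-1 by ELISA, then fit increases or decreases against DMSO. Cytotoxicity is checked in parallel cultures by SRB total-protein staining.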

[15] = read-out: Interferon-gamma inducible Protein 10 (IP10), CXCL10 (gene 3627); assay: BSK_KF3CT_IP10: BioMAP Diversity Plus: KF3CT Assay for Interferon-gamma inducible Protein 10 (IP10) Biomarker Activity (AID 2283068); conditions: primary human keratinocytes with fibroblasts; actives raise or lower the signal
Outline: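 KF3CT co-culture (keratinocytes + foreskin fibroblasts), 24 h compound, IP-10 by ELISA; bidirectional fit vs DMSO baseline.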

[16] = read-out: Interleukin-1 alpha (IL1a), IL1A (gene 3552); assay: BSK_KF3CT_IL1a: BioMAP Diversity Plus: KF3CT Assay for Interleukin-1 alpha (IL1a) Biomarker Activity (AID 2283070); conditions: primary human keratinocytes with fibroblasts; actives raise or lower the signal
Outline: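 Primary skin co-culture (keratinocytes, foreskin fibroblasts), 24 h exposure; ELISA for IL-1a; bidirectional curve fit vs DMSO.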

[17] = read-out: TIMP metallopeptidase inhibitor 2 (TIMP2), TIMP2 (gene 7077); assay: BSK_KF3CT_TIMP2: BioMAP Diversity Plus: KF3CT Assay for TIMP metallopeptidase inhibitor 2 (TIMP2) Biomarker Activity (AID 2283071); conditions: primary human keratinocytes with fibroblasts; actives raise or lower the signal
Outline: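 TIMP-2 measured by ELISA at 24 h in human keratinocyte/fibroblast primary co-cultures exposed to chemicals. Both increases and decreases were fitted against DMSO. Parallel cultures were stained with SRB for total protein as an overt-cytotoxicity check.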

[18] = read-out: Transforming growth factor beta 1 (TGFb1), TGFB1 (gene 7040); assay: BSK_KF3CT_TGFb1: BioMAP Diversity Plus: KF3CT Assay for Transforming growth factor beta 1 (TGFb1) Biomarker Activity (AID 2283072); conditions: primary human keratinocytes with fibroblasts; actives raise or lower the signal
Outline: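 ELISA quantifies TGF-b1 at 24 h post-dose in a primary human skin co-culture of keratinocytes and fibroblasts, with gain or loss judged against DMSO. Parallel SRB total-protein staining flags overt cytotoxicity.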

[19] = read-out: C-C motif chemokine 2 (Homo sapiens) (UniProt P13500); assay: BSK_KF3CT_MCP1: BioMAP Diversity Plus: KF3CT Assay for Monocyte Chemoattractant Protein 1 (MCP1/CCL2) Biomarker Activity (AID 2283073); conditions: primary human keratinocytes with fibroblasts; actives raise or lower the signal
Outline: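 Keratinocytes and foreskin fibroblasts were co-cultured, dosed with chemical, and sampled 24 h later. MCP-1 was quantified by ELISA, and the endpoint was analyzed with bidirectional fitting using DMSO as negative control.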

[20] = read-out: Matrix Metallopeptidase 9 (MMP9), MMP9 (gene 4318); assay: BSK_KF3CT_MMP9: BioMAP Diversity Plus: KF3CT Assay for Matrix Metallopeptidase 9 (MMP9) Biomarker Activity (AID 2283074); conditions: primary human keratinocytes with fibroblasts; actives raise or lower the signal;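 for AC50: MMP9 protein level quantified by ELISA in the co-culture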
Outline: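 ELISA read-out of MMP-9 at 24 h post-dosing in a co-culture of human skin keratinocytes and foreskin fibroblasts. Gain or loss of signal was fitted in both directions against DMSO.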

O=c1c2ccccc2oc2ccccc12
outcome [1]: inactive
outcome [2]: inactive
outcome [3]: inactive
outcome [4]: inactive
outcome [5]: inactive
outcome [6]: inactive
outcome [7]: inactive
outcome [8]: inactive
outcome [9]: inactive
outcome [10]: inactive
outcome [11]: inactive
outcome [12]: inactive
outcome [13]: inactive
outcome [14]: inactive
outcome [15]: inactive
outcome [16]: inactive
outcome [17]: inactive
outcome [18]: inactive
outcome [19]: inactive
outcome [20]: inactive

N#[N+]c1ccc2c(S(=O)(=O)[O-])cccc2c1O
outcome [1]: inactive
outcome [2]: inactive
outcome [3]: inactive
outcome [4]: inactive
outcome [5]: inactive
outcome [6]: inactive
outcome [7]: inactive
outcome [8]: inactive
outcome [9]: inactive
outcome [10]: inactive
outcome [11]: inactive
outcome [12]: inactive
outcome [13]: inactive
outcome [14]: inactive
outcome [15]: inactive
outcome [16]: inactive
outcome [17]: inactive
outcome [18]: inactive
outcome [19]: inactive
outcome [20]: inactive

c1ccc2c(c1)ccc1ncccc12
outcome [1]: inactive
outcome [2]: inactive
outcome [3]: inactive
outcome [4]: inactive
outcome [5]: inactive
AC50 [6]: 20 µM (active)
outcome [7]: inactive
outcome [8]: inactive
outcome [9]: inactive
outcome [10]: inactive
outcome [11]: inactive
outcome [12]: inactive
outcome [13]: inactive
outcome [14]: inactive
outcome [15]: inactive
AC50 [16]: 8.26 µM (active)
outcome [17]: inactive
outcome [18]: inactive
outcome [19]: inactive
AC50 [20]: 20 µM (active)

CC(C)(c1cc(Br)c(OCCO)c(Br)c1)c1cc(Br)c(OCCO)c(Br)c1
outcome [1]: inactive
AC50 [2]: 6.14 µM (active)
AC50 [3]: 4.6 µM (active)
outcome [4]: inactive
outcome [5]: inactive
AC50 [6]: 4.47 µM (active)
AC50 [7]: 8.17 µM (active)
AC50 [8]: 16.2 µM (active)
AC50 [9]: 25.4 µM (active)
AC50 [10]: 13.1 µM (active)
outcome [11]: inactive
AC50 [12]: 7.21 µM (active)
AC50 [13]: 16.2 µM (active)
AC50 [14]: 16.2 µM (active)
AC50 [15]: 9.81 µM (active)
AC50 [16]: 12.1 µM (active)
AC50 [17]: 16.2 µM (active)
AC50 [18]: 6.03 µM (active)
AC50 [19]: 16.2 µM (active)
AC50 [20]: 7.47 µM (active)
